Shown are actives, neighbours in structure and some others; about 6.5% of the full set was active somewhere.
HT1080 IDH1KD tx – qHTS for induction of synthetic lethality in tumor cells producing 2HG: qHTS for the HT-1080-IDH1KD cell line. HT-1080 IDH1 knockdown viability, ATP luminescence, 48 h. Potency, µM (highest dose often 46.1 µM), without a hit: top-dose activity, negative = toxicity, actives largely listed as cytotoxic. hit rate 2% among 360,000. AID 686971, 2013;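 further: potency means the concentration at half of the fitted maximal effect; 0% = DMSO wells and -100% = cell-free medium wells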
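Luminescent ATP read-out (CellTiter-Glo, 10 min at room temperature) after 48 h compound exposure at 37 °C gave viability of IDH1-knockdown HT-1080 cells. Activity was normalised to DMSO and cell-free wells, then fitted as concentration-response curves.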
Giardia killer – Small Molecules that selectively kill Giardia lamblia: qHTS; AID 540267, 2011; activity change, % at 7.66 µM, hits read low; Giardia lamblia trophozoite viability; hit rate 0.15% among 340,000; in the data active means activity change below about -80%; inconclusive means between about -30% and that limit;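 further: parasites exposed to compound for two days anaerobically before the ATP read; on the % scale 0 is the no-effect control and ±100 the full control effect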
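Luminescent ATP signal served as the viability read-out, measured 15-30 min after adding ATP detection reagent to trophozoites that had been incubated with compounds for 48 hrs at 37 deg C anaerobically at 100 cells/well.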
TGFb inhibitor – qHTS for Inhibitors of TGF-b; HepG2 CAGA-GFP TGF-b/SMAD3 reporter, GFP fluorescence, 18 h; TGF-beta stimulated, 500 pg/mL final; Potency, µM (series often up to 46.1 µM), for the others: at the highest dose activity, negative = inhibition, actives largely listed as inhibitors; hit rate 1.2% among 410,000; AID 588855, 2011; further: potency means the concentration at half of the fitted maximal effect; on the % scale 0 is the no-effect control and ±100 the full control effect; nearly all actives have a fitted effect of over 65% in size
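TGF-beta reporter screen: HEPG2 CAGA-GFP, 1% FBS, 500 pg/mL TGF-beta final, 18 h; per-cell GFP summed per well; curves fitted and categorized by class.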
IL-1B inflam inh – qHTS for Inhibitors of Inflammasome Signaling: IL-1-beta AlphaLISA Primary Screen | THP-1 LPS/ATP IL-1B secretion, AlphaLISA, 16 h; active compounds read low | activity change, % at 57.5 µM | hit rate 4.7% among 360,000 | AID 743279, 2014; in the data active means activity change below about -50%; inconclusive means mostly about -30% to -49%; further: on the % scale 0 is the no-effect control and ±100 the full control effect
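THP-1 cells pretreated 1 hr with compounds (up to 57.5 uM final), then stimulated with LPS (250 ng/mL final) plus ATP (1.25 mM final); secreted IL-1B measured by AlphaLISA after 16 hr, decreased signal indicating inhibition.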
HepG2 tox – qHTS for Inhibitors of TGF-b: Cytotox Counterscreen; Potency, µM (highest dose often 46.1 µM), for the others: at the highest dose activity change, negative = cytotoxicity, actives largely listed as cytotoxic; HepG2 CAGA-GFP viability, ATP luminescence, 18 h; hit rate 0.76% among 410,000; further: potency means the concentration at half of the fitted maximal effect
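CellTiter-Glo luminescence gave cytotoxicity after 18 hours at 37 degrees C. The cells were HepG2 CAGA-GFP in 1% FBS DMEM, stimulated with 500 pg/mL TGF-beta after compound addition. %Activity was normalised to no-cell wells (complete cell-killing) and DMSO (no toxicity), and curves were fitted and classified.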
HT1080-NT tox – qHTS for induction of synthetic lethality in tumor cells producing 2HG: qHTS for the HT-1080-NT fibrosarcoma cell line | HT-1080-NT fibrosarcoma viability, CellTiter-Glo ATP luminescence, 48 h | Potency, µM (highest dose often 46.1 µM), for the others: top-dose activity, negative = less viability, actives largely listed as cytotoxic | hit rate 1.6% among 360,000 | AID 686970, 2013;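 further: NT is the 2HG producing partner of a matched IDH1 knockdown line; potency means the concentration at half of the fitted maximal effect; 0% = DMSO-treated cells and -100% = media-only wells without cells; nearly all actives have a fitted effect of over 55% in size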
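Compounds were tested in concentration-response format on HT-1080-NT cells for 48 hours at 37 degrees C. Cell viability came from CellTiter-Glo luminescence; curves were classified by r2, response magnitude and activity.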
* = called active by the depositor; ? = inconclusive; / = not tested or not shown; ! = not confirmed by another sample; [ ] = remark or other dose. Unless noted, the call rests on the fitted dose curve; in most records, active means well fitted curve in the direction sought with a large enough effect; inconclusive means small, poorly fitted or top-dose-only effect, or another doubt; inactive means no such curve, though single readings can be large; an effect the other way counts as inactive or inconclusive.

SMILES	HT1080 IDH1KD tx	Giardia killer	TGFb inhibitor	IL-1B inflam inh	HepG2 tox	HT1080-NT tox
Cc1ccccc1Oc1cc(NC(=O)CCCn2nc(C)c([N+](=O)[O-])c2C)cc([N+](=O)[O-])c1	-10.7%	4.6	?	-55.5*	19.7%	-1.7%
CCOC(=O)c1cc2c(=O)n3ccccc3nc2n(CCOC)c1=NC(=O)c1c(-c2c(F)cccc2Cl)noc1C	?	9.0	20.2%	-55.1*	-3.5%	?
O=C(CC1CCCC1)Nc1ccc(Br)cc1	-14.7%	17.0	-7.2%	-56.3*	-7.1%	0.9%
Cc1ccccc1CN1[C@@H](CC2CCCCC2)COCCS1(=O)=O	-14.2%	12.4	11.2µM*	-3.5	11.2µM*!	-7.8%
Cc1ccc(C(=O)OCC(=O)NCc2cccs2)cc1S(=O)(=O)N1CCOCC1	-1.6%	35.8	0.0%	1.1	17.2%	1.2%
CNC(=O)c1ccc(S(=O)(=O)c2ccc(Cl)cc2)c(NC(C)=O)c1	-1.1%	-14.6	0.7%	15.2	-1.9%	6.0%
Cc1ccc([N+](=O)[O-])cc1NC(=O)CN(c1ccccc1)S(=O)(=O)N(C)C	/	/	?	/	-13.3%	/
COc1ccc(C)cc1S(=O)(=O)Nc1cccc(-c2cn3cccnc3n2)c1	-5.0%	4.2	7.4%	-19.8	-8.8%	-9.7%
COc1ccc(-n2nc(C(=O)NCc3ccco3)c3ccccc3c2=O)cc1	10µM*	-9.4	6.8%	14.4	-15.1%	?
CC1CC(C)CN(S(=O)(=O)N2CCCC(C(=O)NCCCN3CCOCC3)C2)C1 (stereo unspecified)	11.7%	-15.0	7.4%	-8.3	6.7%	0.9%
O=c1[nH]c(C2CCN(S(=O)(=O)Cc3ccccc3)CC2)nc2c1nnn2Cc1ccccc1	0.0%	-21.0	-22.2%	-20.1	-18.4%	-3.2%
CC(C)(C)c1ccc(-c2n[nH]c(=S)n2Cc2ccccc2)cc1	?	-8.5	?	-15.8	12.6µM*	?
COc1cc(C=C(c2nc3ccccc3s2)c2nc3ccccc3s2)cc(OC)c1O	-22.9%	13.3	?	-82.5*	3.7%	-25.8%
O=C(CCCCC(=O)NN=Cc1ccccc1O)NN=Cc1ccccc1O	6.51µM*	-3.5	-0.4%	123.2	-1.7%	?
C[C@@H](C(=O)Nc1ccc2ccccc2c1)[C@H]1C[C@]1(C)[C@H](NC(=O)c1cnccn1)c1ccccc1	-8.8%	-2.9	?	-52.0*	-24.2%	-4.0%
COc1cc(C(=O)Nc2ccc(S(=O)(=O)N3CCCCC3C)cc2)cc(OC)c1OC (stereo unspecified)	?	12.6	-15.5%	?	-24.4%	-25.7%
O=C1c2[nH]nc(-c3ccccc3)c2C(c2ccccc2)N1c1cccc(C(F)(F)F)c1 (stereo unspecified)	/	/	?	/	17.8µM*	/
COCOc1cc(O)c(C(=O)/C=C/c2ccccc2)c(OCOC)c1	?	1.0	?	-103.1*	-79.7%	?
Cc1cccc2sc(N(CCCN(C)C)C(=O)c3nc4ccccc4s3)nc12	-1.1%	6.2	0.0%	-0.9	-47.5%	0.9%
Cc1ccc(C)c(N(CC(=O)NC2CCCC2)C(=O)c2oc(C(C)(C)C)cc2C)c1	?	2.0	?	?	22.4µM*	?
Cc1ccc(C)c(Cn2nc(-c3ccccc3)ccc2=O)c1	-28.9%	0.3	0.0%	-74.9*	-15.9%	?
C=C1C(=O)OC2CC1C(O)CC(C)=CCCC(C)=CC(O)CC2C (stereo unspecified)	7.31µM*	4.3	11.2µM*	-103.0*	-112.8%	14.6µM*
Cc1ccc2c(c1)N(CC(=O)Nc1nccs1)C(=O)CO2	4.6%	15.3	9.8%	2.6	12.0%	4.6%
O=C(O)CCS(=O)(=O)c1cccc2cccnc12	0.3%	?	18.3%	-13.6	5.7%	1.1%
CCOC(=O)CC1C(=O)NCCN1S(=O)(=O)c1ccccc1 (stereo unspecified)	10.5%	8.5	11.6%	-5.0	6.4%	6.5%
SMILES	HT1080 IDH1KD tx	Giardia killer	TGFb inhibitor	IL-1B inflam inh	HepG2 tox	HT1080-NT tox
N#CCC(=O)N/N=C/c1cc(-c2ccccc2)n(-c2ccc(Cl)cc2)c1-c1ccccc1	20.6µM*	6.5	?	28.8	10.7%	?
CCC(=O)N(C1=C(NC)C(=O)c2ccccc2C1=O)C(C)C	9.2µM*	-29.7	?	132.9	-71.3%	4.61µM*
Clc1ccccc1N1CCN(Cc2c[nH]c3ccccc23)CC1	18.4µM*	2.6	15.8µM*	-80.6*	-49.0%	?
Cc1ccc(C(=O)c2cnc3cc4c(cc3c2S(=O)(=O)c2ccccc2)OCCO4)cc1	-26.8%	-6.2	12.0%	-79.0*	-5.9%	-24.2%
CCOc1cc(CNCC(C)C)cc(Cl)c1OCc1ccccc1	-20.0%	3.3	-19.9%	-51.8*	-16.9%	-22.4%
CCCc1c(-c2cccc(Br)c2)ncn1Cc1ccccc1OC	?	/	/	-17.2	/	?
CCOc1ccc(N2C=Nc3ccc(OCC)cc3C2)cc1	-9.2%	-21.3	?	-59.5*	-45.8%	-21.1%
COc1ccccc1/C=C/c1nc2ccccc2s1	/	/	-7.9%	/	-4.0%	/
O=C1c2ccccc2C(c2nnnn2Cc2ccccc2)N1Cc1cccc(F)c1 (stereo unspecified)	7.2%	/	/	36.7	/	0.8%
N#C/C(=C/c1ccccc1)C(=O)NCc1ccccc1	-12.4%	8.4	-4.1%	-77.3*	-1.0%	-6.0%
Cc1cccc(NC(=O)CN2CCc3cc4c(cc3C2C)OCCCO4)c1 (stereo unspecified)	-16.4%	-12.0	-26.7%	-54.0*	-15.3%	-5.1%
CN(CC(=O)Nc1ccc(F)c(F)c1F)C(=O)c1nn(Cc2ccccc2)c(=O)c2ccccc12	-3.9%	-7.6	9.0%	-2.9	-10.8%	-4.5%
O=S(=O)(NCc1ccccc1Cl)c1ccc(N2CCCCS2(=O)=O)cc1	/	/	?	/	-7.6%	/
O=C(CN1C(=O)COc2ccccc21)N(Cc1cccnc1)Cc1cccc(F)c1	-14.3%	22.6	2.3%	-1.6	-3.6%	0.0%[9.24 µM]

High-throughput results deposited in PubChem by National Center for Advancing Translational Sciences (NCATS).
